# Screens deposited in PubChem by several laboratories.
# Compounds with a hit are over-represented: about 1.3% of the library has one in this group of screens.
# Gli-Sufu antag: blocks Gli-Sufu signaling in a luciferase reporter; Sufu-KO-LIGHT fibroblasts, Gli luciferase reporter luminescence; inhibition, % at 5 µM; 0.74% of 340,000 active;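 active means inhibition above about 55%, limit read from the data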;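 further: 0% = DMSO-treated cells and 100% = wells with medium but no cells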
# NR5A2 inv ag: suppresses constitutive activity of human LRH-1; 0.13% of 360,000 active; HEK293T StAR-luciferase reporter, LRH-1 transfected, 24 h; O00482; inhibition, % at 3.6 µM; AID 602396;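 active means inhibition above the mean inhibition of all tested compounds plus 3 SD, cut at about 73% in these data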;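 further: 0% = DMSO wells and 100% = reporter-only cells lacking LRH-1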
# SRC1 inh: human NCOA1 inhibition; Q15788; HEK293 GAL4-SRC1 luciferase reporter, luminescence; inhibition, % at 3.6 µM; 0.12% of 360,000 active;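 active means inhibition above the campaign mean plus 3 SD, with each screening campaign given its own cutoff, cut at about 60% in these data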;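 further: 0% = DMSO treated cells and 100% = gossypol at 36 µM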
# COUP-TFII inh: blocks human COUP-TFII nuclear receptor; P24468; HEK293T NGFI-A luciferase reporter, luminescence; inhibition, % at 8.6 µM; 0.7% of 370,000 active; AID 686940;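 active means inhibition above a per-plate cutoff, mean inhibition of test wells between control levels plus 3 SD, cut at about 38% in these data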;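 further: cells cotransfected with COUP-TFII expression vector driving the NGFI-A reporter; 0% = median of COUP-TF2 test wells and 100% = reporter-only cells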
# NCOA3 inh: human NCOA3 inhibition; Q9Y6Q9; HEK293 GAL4-SRC3 luciferase reporter, luminescence; AID 588352; inhibition, % at 3.6 µM; 0.17% of 360,000 active;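 active means inhibition above a per-campaign cutoff, the mean of all compounds plus 3 SD, cut at about 60% in these data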;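 further: 0% = DMSO-treated cells and 100% = gossypol-treated cells at 36 µM; higher means less SRC3-driven luciferase light from the GAL4 reporter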
# SRC2 inh: human SRC2 (NCOA2) inhibition; HEK293 GAL4-SRC2 luciferase reporter, luminescence; inhibition, % at 9 µM; 0.17% of 370,000 active; AID 651957;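 active means inhibition above the mean inhibition of all tested compounds plus 3 SD, set per campaign, cut at about 52% in these data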;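 further: 0% = DMSO treated cells and 100% = cells given Gossypol at 36 µM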
# VP16 Luc counter: inhibits VP16 reporter, flagging COUP-TFII antagonist hits. HEK293 Gal4-VP16 luciferase reporter, luminescence. shares compounds with COUP-TFII inh. 25% of 2,500 active. inhibition, % at 8.5 µM; in the data active means inhibition above about 13%
# COUP-TFII conf: COUP-TFII (NR2F2) inhibition, confirmation assay; inhibition, % at 8.5 µM; AID 687008; shares compounds with COUP-TFII inh; HEK293 NGFI-A luciferase reporter, luminescence; 45% of 2,500 active;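 active means mean inhibition over three repeats above a set limit taken from the earlier primary screen, cut at about 38% in these data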;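 further: 100% = cells given the luciferase reporter alone without the COUP-TF2 vector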
# Starred values were filed as active, the others as inactive; nt = no result shown.
SMILES,Gli-Sufu antag,NR5A2 inv ag,SRC1 inh,COUP-TFII inh,NCOA3 inh,SRC2 inh,VP16 Luc counter,COUP-TFII conf
Cc1ccc(CNC(=O)O[C@H]2CC[C@@]34CCCN3C(=O)CCC[C@H]4C2)o1,nt,nt,nt,-8,nt,nt,nt,nt
CCc1cc(C(=O)NC2CCCc3c2cnn3-c2ccc(F)cc2F)no1 (stereo not drawn),nt,15,6,53*,-9,7,-7,17
N#Cc1ccc(-c2cccnc2)nc1SCC(=O)Nc1sc2c(c1C#N)CCC2,13,-11,-4,nt,-11,nt,nt,nt
C=CCOC(=O)N[C@@H](c1cccc(OC)c1)[C@@H](C)/C=C/CC(=O)O,nt,nt,nt,-2,nt,8,nt,nt
Clc1ccc(-n2ncc3c(N4CCCCCC4)ncnc32)cc1,nt,79*,81*,92*,80*,70*,80*,100*
COCC(C)n1c(-c2ccc3c(c2)NC(=O)CO3)csc1=Nc1ccc(OC(F)F)cc1 (stereo not drawn),-5,39,20,48*,24,28,16*,56*
CCc1ccc(S(=O)(=O)/N=C2\C=C(Nc3cccc(C(=O)O)c3)C(=O)c3ccccc32)cc1,-18,-20,-21,-11,-30,-32,nt,nt
CN(CC(=O)Nc1ccccc1Cl)C(=O)c1cccc(S(=O)(=O)N2CCN(c3ccccc3)CC2)c1,46,10,2,43*,10,-5,6,19
Nc1nc2cc3c(cc2cc1C(=O)NCCc1c[nH]c2ccccc12)OCO3,nt,nt,nt,66*,nt,14,-2,52*
C#CCNC(=O)C[C@H]1C[C@@]2(C(=O)OC)C(=C[C@H](C(C)(C)C)O[C@@H]2C)N(Cc2ccco2)C1=O,nt,nt,nt,-6,nt,-25,nt,nt
O=C(Nc1nc2c(s1)CCCC2)c1ccc(S(=O)(=O)N2CCCc3ccccc32)cc1,2,14,3,50*,22,15,-8,31
Cc1ccc(NC(=O)c2ccncc2)cc1S(=O)(=O)N(C)C,-2,-5,3,-3,8,-11,nt,nt
Nc1nc(NCc2ccco2)nc(N2CCCCCC2)c1[N+](=O)[O-],22,-5,-8,48*,38,20,2,23
COC(=O)c1cc(-c2ccc(OC)c(OC)c2)c(=O)n2c1CCC2,nt,nt,nt,0,nt,-9,nt,nt
Cc1ccc(C(=O)O/N=C(\N)c2ccccn2)c(C)c1,73*,72,57,78*,70*,77*,65*,84*
Cc1cnc(NC(=O)CSc2ccc(Cl)cc2)s1,3,-6,4,-5,-1,-28,nt,nt
C=CCOC(=O)N1CCN(C(=O)c2ccc3c(c2)nc(C)n3C2CCCC2)CC1,nt,nt,nt,13,nt,-8,nt,nt
O=C(N/N=C\c1ccc(-c2ccccc2[N+](=O)[O-])o1)C1COc2ccccc2O1 (stereo not drawn),4,24,0,10,18,8,nt,nt
CC(=O)CC[C@H]1CC[C@]2(CCCN(C(=O)c3ccno3)C2)O1,nt,nt,nt,1,nt,-12,nt,nt
Cc1oc(-c2ccc(Cl)cc2)nc1CN1CCCC(C(=O)NCc2cccnc2)C1 (stereo not drawn),12,28,8,52*,16,4,13,46*
Cc1cc(Br)c(OCc2ccc(C(=O)N/N=C/c3ccc[nH]3)cc2)c(Br)c1,83*,91*,-10,68*,76*,-41,29*,78*
COCCCNC(=O)Cn1nc(Cc2ccncc2)c2ccccc2c1=O,nt,nt,nt,-20,nt,7,nt,nt
COC(=O)c1cc(-c2cccc(OCc3ccccc3)c2)c(=O)n2c1CCC2,nt,nt,nt,18,nt,10,nt,nt
COc1ccc2cc3c(N)nn(C(=O)c4ccccc4[N+](=O)[O-])c3nc2c1,-24,50,49,43*,57,37,15*,31
O=C(N/N=C\c1c(O)ccc2ccccc12)c1ccc(O)cc1,17,7,20,11,20,5,nt,nt
SMILES,Gli-Sufu antag,NR5A2 inv ag,SRC1 inh,COUP-TFII inh,NCOA3 inh,SRC2 inh,VP16 Luc counter,COUP-TFII conf
Cc1ccc(C(=O)Nc2ccc(S(=O)(=O)NCc3ccco3)cc2)cc1,-9,-51,-131,1,-43,-24,nt,nt
O=C(Nc1ccc(S(=O)(=O)N2CCOCC2)cc1)c1ccc(CN2CCc3ccccc3C2)cc1,-11,nt,nt,nt,nt,nt,nt,nt
CC(C)CCn1cnc2c(sc3nc4c(cc32)CSC(C)(C)C4)c1=O,-15,24,3,55*,-8,38,-57,24
CNc1ccccc1C(C)(C)c1cc(-c2ccc(F)cc2)no1,0,17,11,45*,26,1,2,31
CC1CCN(C(=O)C2CCN(C(=O)c3cc4sccc4n3Cc3ccc(F)cc3)CC2)CC1,-1,22,10,4,-4,1,nt,nt
CCOc1ccc(-n2c(SCC(=O)c3ccccc3Cl)nnc2-c2ccncc2)cc1,nt,nt,nt,2,nt,6,nt,nt
C/C(=C/c1[nH]c(N)[n+](CC2CC2)c1Cc1ccccc1)Cn1[nH]c(=O)n(-c2ccccc2)c1=O,nt,nt,nt,4,nt,-13,nt,nt
CCCOC(=O)C[N+](C)(C)CCOC1CC2CCC1(C)C2(C)C (stereo not drawn),42,7,8,4,1,8,nt,nt
O=S(=O)(c1ccc(C(F)(F)F)cc1)N1CCCc2nc(-c3ccc(Br)cc3)ccc21,nt,nt,nt,-16,nt,-18,nt,nt
O=C(Nc1nc(-c2ccccc2)cs1)c1ccccc1NS(=O)(=O)c1ccc(F)cc1,53,75*,44,55*,60,25,-4,32
COc1cc(NC(=O)c2ccccc2)c(C)cc1NC(=O)CSc1nnc(-c2ccccc2F)n1-c1ccc(C)cc1,nt,nt,nt,-6,nt,3,nt,nt
CCCCOCCCNC(=O)C[C@H]1C[C@@]2(C(=O)OC)C(=C[C@H](C3CCCC3)O[C@@H]2C)N(CCc2ccc(OC)c(OC)c2)C1=O,nt,nt,nt,1,nt,10,nt,nt
CCOC(=O)N1CCN(C(=O)C(NC(=O)c2ccc(C(C)(C)C)cc2)C(C)C)CC1 (stereo not drawn),nt,10,-7,40*,1,26,-4,0
CCCC1CCC2(CC1)CCC2OC(=S)NCc1ccc(Cl)cc1 (stereo not drawn),nt,nt,nt,-2,nt,nt,nt,nt
CCc1ccc(NC(=O)C2CCN(S(=O)(=O)c3ccc4c(c3)NC(=O)C(C)S4)CC2)cc1 (stereo not drawn),26,-8,1,58*,3,17,8,40*
O=C(c1ccc2c(=O)n(-c3ccccc3)c(=S)[nH]c2c1)N1CCN(c2ccccc2)CC1,0,-3,5,8,-11,-1,nt,nt
COc1ccc(/C=C2\SC(=O)N(CCCC(=O)Nc3ccc(C(=O)O)cc3)C2=O)cc1,nt,74*,73*,98*,73*,91*,83*,96*
COc1cc(NC(=O)c2ccccc2)c(C)cc1NC(=O)CSc1nnc(-c2cnccn2)n1-c1ccc(C)cc1,nt,nt,nt,5,nt,22,nt,nt
